Drawing on PubChem BioAssay (EPA / NIEHS), this text covers outcome and AC50 for three compounds.

Read-out in experiment [1]: Monokine induced gamma interferon (MIG), CXCL9 (gene 4283)
Description: BSK_hDFCGF_MIG: BioMAP Diversity Plus: hDFCGF Assay for Monokine induced gamma interferon (MIG) Biomarker Activity (AID 2283063). As to conditions: primary human foreskin fibroblasts; actives raise or lower the signal. Summed up:
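ELISA read-out of MIG from primary human dermal fibroblasts 24 h post-dosing. Gain or loss of signal fitted bidirectionally, DMSO as baseline.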

Read-out in experiment [2]: Vascular cell adhesion molecule 1 (VCAM1), VCAM1 (gene 7412)
The experiment can be described thus: BSK_hDFCGF_VCAM1: BioMAP Diversity Plus: hDFCGF Assay for Vascular cell adhesion molecule 1 (VCAM1) Biomarker Activity (AID 2283065).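 On AC50: VCAM-1 protein level quantified by ELISA after 24 h chemical exposure.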 The note with it: primary human foreskin fibroblasts; actives raise or lower the signal. In outline: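 Primary human foreskin fibroblasts (hDFCGF system) were dosed with chemical and VCAM-1 was measured by ELISA 24 h later. Bidirectional curve fitting used DMSO as negative control and activity baseline.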

Read-out in experiment [3]: Plasminogen activator inhibitor-1 (PAI1), SERPINE1 (gene 5054)
The experiment can be described thus: BSK_hDFCGF_PAI1: BioMAP Diversity Plus: hDFCGF Assay for Plasminogen activator inhibitor-1 (PAI1) Biomarker Activity (AID 2283066). As to conditions: primary human foreskin fibroblasts; actives raise or lower the signal. Summed up:
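Human foreskin fibroblast primary cells, 24 h chemical exposure; PAI-1 measured by ELISA. Bidirectional fitting relative to DMSO; parallel cultures stained with SRB for total protein to flag overt cytotoxicity.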

Read-out in experiment [4]: Intercellular Adhesion Molecule 1 (ICAM1), ICAM1 (gene 3383)
Description: BSK_KF3CT_ICAM1: BioMAP Diversity Plus: KF3CT Assay for Intercellular Adhesion Molecule 1 (ICAM1) Biomarker Activity (AID 2283067). The note with it: primary human keratinocytes with fibroblasts; actives raise or lower the signal. In outline: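 Human keratinocyte plus foreskin fibroblast primary co-culture was exposed to chemical for 24 h. ICAM-1 was then quantified by ELISA, and the data were fit bidirectionally against DMSO as the negative control and baseline.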

Read-out in experiment [5]: Interferon-gamma inducible Protein 10 (IP10), CXCL10 (gene 3627)
The experiment can be described thus: BSK_KF3CT_IP10: BioMAP Diversity Plus: KF3CT Assay for Interferon-gamma inducible Protein 10 (IP10) Biomarker Activity (AID 2283068). As to conditions: primary human keratinocytes with fibroblasts; actives raise or lower the signal. Summed up: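 In a primary skin co-culture of keratinocytes and fibroblasts, IP-10 is quantified by ELISA at 24 h after dosing. SRB staining of parallel wells monitors overt toxicity. Curves are fitted both directions against DMSO.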

Experiment [6] is described as follows: BSK_KF3CT_SRB: Viability Assessment in the BioMAP Diversity Plus: KF3CT Assay (AID 2283069).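 Further: total protein by sulforhodamine B staining as a cytotoxicity measure; read 24 h after compound addition.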 As to conditions: primary human keratinocytes with fibroblasts. Summed up: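 Human primary keratinocyte plus foreskin fibroblast co-culture exposed to chemicals for 24 h. Total protein measured by 0.1% sulforhodamine B staining after 10% TCA fixation, read at 560 nm; bidirectional fitting versus DMSO baseline.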

Read-out in experiment [7]: Interleukin-1 alpha (IL1a), IL1A (gene 3552)
Description: BSK_KF3CT_IL1a: BioMAP Diversity Plus: KF3CT Assay for Interleukin-1 alpha (IL1a) Biomarker Activity (AID 2283070). The note with it: primary human keratinocytes with fibroblasts; actives raise or lower the signal. Summed up:
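Human keratinocyte plus foreskin fibroblast primary co-culture, sampled 24 h after chemical dosing. IL-1a measured by ELISA; responses fitted bidirectionally against DMSO baseline (negative control), so gain or loss of signal both count.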

Read-out in experiment [8]: TIMP metallopeptidase inhibitor 2 (TIMP2), TIMP2 (gene 7077)
Description: BSK_KF3CT_TIMP2: BioMAP Diversity Plus: KF3CT Assay for TIMP metallopeptidase inhibitor 2 (TIMP2) Biomarker Activity (AID 2283071). The note with it: primary human keratinocytes with fibroblasts; actives raise or lower the signal. Summed up: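 Co-culture of human primary keratinocytes and foreskin fibroblasts, measured 24 h after chemical dosing. TIMP-2 quantified by ELISA and fitted in both directions relative to DMSO. Cytotoxicity checked in parallel cultures by SRB total-protein staining.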

Read-out in experiment [9]: Transforming growth factor beta 1 (TGFb1), TGFB1 (gene 7040)
The experiment can be described thus: BSK_KF3CT_TGFb1: BioMAP Diversity Plus: KF3CT Assay for Transforming growth factor beta 1 (TGFb1) Biomarker Activity (AID 2283072). The note with it: primary human keratinocytes with fibroblasts; actives raise or lower the signal. Summed up:
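Human keratinocyte/foreskin fibroblast co-culture; TGF-b1 measured by ELISA 24 h after dosing, fitted bidirectionally versus DMSO. Cytotoxicity checked in parallel cultures by total protein (SRB staining, 560 nm).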

Read-out in experiment [10]: C-C motif chemokine 2 (Homo sapiens) (UniProt P13500)
Description: BSK_KF3CT_MCP1: BioMAP Diversity Plus: KF3CT Assay for Monocyte Chemoattractant Protein 1 (MCP1/CCL2) Biomarker Activity (AID 2283073). As to conditions: primary human keratinocytes with fibroblasts; actives raise or lower the signal. Summed up: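 Human keratinocyte plus foreskin fibroblast primary co-culture exposed to chemical for 24 h. MCP-1 levels measured by ELISA. Bidirectional curve fitting relative to DMSO negative control as baseline.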

Read-out in experiment [11]: Matrix Metallopeptidase 9 (MMP9), MMP9 (gene 4318)
Description: BSK_KF3CT_MMP9: BioMAP Diversity Plus: KF3CT Assay for Matrix Metallopeptidase 9 (MMP9) Biomarker Activity (AID 2283074). As to conditions: primary human keratinocytes with fibroblasts; actives raise or lower the signal. In outline: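 Keratinocyte plus foreskin fibroblast human primary skin co-culture was dosed with chemical and MMP-9 was quantified by ELISA 24 h later. Bidirectional curve fitting used DMSO as negative control and activity baseline.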

Read-out in experiment [12]: urokinase plasminogen activator (uPA), PLAU (gene 5328)
The experiment can be described thus: BSK_KF3CT_uPA: BioMAP Diversity Plus: KF3CT Assay for urokinase plasminogen activator (uPA) Biomarker Activity (AID 2283075). As to conditions: primary human keratinocytes with fibroblasts; actives raise or lower the signal. In outline:
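Human keratinocyte plus foreskin fibroblast primary co-culture exposed to chemical for 24 h. uPA levels were quantified by ELISA, and activity was fitted bidirectionally against a DMSO negative-control baseline.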

Read-out in a further experiment: CD40, CD40 (gene 958)
The experiment can be described thus: BSK_LPS_CD40: BioMAP Diversity Plus: LPS Assay for CD40 Biomarker Activity (AID 2283076). As to conditions: primary human HUVEC with PBMC; actives raise or lower the signal. Summed up: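 Primary human umbilical vein endothelial cells co-cultured with peripheral blood mononuclear cells, LPS-stimulated, were dosed with chemical and read 24 h later. CD40 levels were measured by ELISA and fitted bidirectionally against DMSO as negative control and baseline.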

Read-out in experiment [13]: Interleukin-8 (IL8), CXCL8 (gene 3576)
The experiment can be described thus: BSK_LPS_IL8: BioMAP Diversity Plus: LPS Assay for Interleukin-8 (IL8) Biomarker Activity (AID 2283078). The note with it: primary human HUVEC with PBMC; actives raise or lower the signal. In outline: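 Human umbilical vein endothelial cells co-cultured with PBMC were stimulated with LPS; IL-8 levels were measured by ELISA 24 h after chemical dosing. Activity was fitted bidirectionally against DMSO as negative control and baseline.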

Experiment [14] is described as follows: BSK_LPS_SRB: Viability Assessment in the BioMAP Diversity Plus: LPS Assay (AID 2283079).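 Further: total protein by sulforhodamine B absorbance as a cytotoxicity measure; measured one day after compound addition.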 As to conditions: primary human HUVEC with PBMC. In outline:
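Human umbilical vein endothelial cells co-cultured with PBMC (LPS system) were dosed for 24 h. Total protein was stained with 0.1% sulforhodamine B after 10% TCA fixation, read at 560 nm, and fitted bidirectionally against DMSO baseline.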

Read-out in experiment [15]: Interleukin-1 alpha (IL1a), IL1A (gene 3552)
The experiment can be described thus: BSK_LPS_IL1a: BioMAP Diversity Plus: LPS Assay for Interleukin-1 alpha (IL1a) Biomarker Activity (AID 2283080). As to conditions: primary human HUVEC with PBMC; actives raise or lower the signal. In outline:
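Human umbilical vein endothelial cells co-cultured with peripheral blood mononuclear cells were LPS-stimulated and exposed to test chemicals for 24 h. IL-1 alpha was quantified by ELISA, with bidirectional curve fitting against DMSO as the negative control and baseline.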

Read-out in experiment [16]: Monocyte Chemoattractant Protein-1 (MCP1), CCL2 (gene 6347)
Description: BSK_LPS_MCP1: BioMAP Diversity Plus: LPS Assay for Monocyte Chemoattractant Protein-1 (MCP1) Biomarker Activity (AID 2283081). The note with it: primary human HUVEC with PBMC; actives raise or lower the signal. Summed up:
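HUVEC plus PBMC co-culture (human primary cells, LPS system) exposed to test chemical for 24 h; MCP-1 measured by ELISA. Bidirectional curve fitting against DMSO baseline; parallel SRB total-protein staining flags overt cytotoxicity.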

Read-out in experiment [17]: E-selectin (Homo sapiens) (UniProt P16581)
The experiment can be described thus: BSK_LPS_Eselectin: BioMAP Diversity Plus: LPS Assay for Eselectin Biomarker Activity (AID 2283077). The note with it: primary human HUVEC with PBMC; actives raise or lower the signal. In outline:
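Human umbilical vein endothelial cells co-cultured with peripheral blood mononuclear cells under LPS stimulation; E-selectin measured by ELISA 24 h after chemical dosing. Activity fitted bidirectionally against DMSO as negative control and baseline.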

Experiment [18] can be described thus: BSK_LPS_PGE2: BioMAP Diversity Plus: LPS Assay for Prostaglandin E2 (PGE2) Biomarker Activity (AID 2283082). As to conditions: primary human HUVEC with PBMC; actives raise or lower the signal. In outline: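 HUVEC plus human PBMC co-culture stimulated with LPS; secreted PGE2 quantified by ELISA 24 h after chemical dosing. Activity fitted bidirectionally against DMSO baseline; parallel SRB staining (0.1% SRB after 10% TCA fixation, 560 nm) flags overt cytotoxicity.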

“And” between values parts separate entries of the source, which are not always exact repeats. Identical values can stand only once. Where a structure was tested more than once in an assay, its records may differ in their call. The source made the active and inactive calls. How the source made its calls: active means hit-call score of the fitted dose curve at least 0.9, where 1 is the maximum; inactive means score below 0.9.

Chain of E-selectin (Homo sapiens) (P16581 whole entry, looked up): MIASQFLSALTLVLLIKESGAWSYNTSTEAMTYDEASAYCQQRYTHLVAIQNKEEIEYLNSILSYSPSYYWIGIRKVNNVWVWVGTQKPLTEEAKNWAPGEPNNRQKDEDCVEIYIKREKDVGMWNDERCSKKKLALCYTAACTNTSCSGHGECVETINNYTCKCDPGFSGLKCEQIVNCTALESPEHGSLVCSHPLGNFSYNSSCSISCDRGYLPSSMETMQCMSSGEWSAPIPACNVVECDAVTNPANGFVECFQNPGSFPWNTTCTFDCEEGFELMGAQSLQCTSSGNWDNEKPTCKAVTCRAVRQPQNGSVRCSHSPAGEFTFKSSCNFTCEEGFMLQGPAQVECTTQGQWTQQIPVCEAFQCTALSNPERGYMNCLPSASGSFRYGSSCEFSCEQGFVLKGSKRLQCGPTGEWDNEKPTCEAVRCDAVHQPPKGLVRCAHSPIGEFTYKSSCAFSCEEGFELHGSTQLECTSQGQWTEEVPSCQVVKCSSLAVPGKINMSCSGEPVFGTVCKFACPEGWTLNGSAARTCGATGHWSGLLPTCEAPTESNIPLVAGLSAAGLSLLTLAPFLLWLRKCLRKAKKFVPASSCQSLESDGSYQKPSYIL

For `Cn1c(=O)c2c(ncn2C)n(C)c1=O`, the result in experiment [1], in [2], in experiment [3], in experiment [4], in experiment [5] and in [6] was inactive. The result in [7], in experiment [8], in experiment [9], in experiment [10], in experiment [11] and in [12] was inactive. Moreover, the outcome with CD40, CD40 (gene 958) is “inactive”; in experiment [13] it was “inactive”; in experiment [14] it was “inactive”; in experiment [15], “inactive”; in experiment [16], “inactive”.

Consider `Cn1cnc([N+](=O)[O-])c1Sc1ncnc2nc[nH]c12`, for which the result in experiment [1], in experiment [2], in experiment [4], in experiment [5], in experiment [6] and in experiment [8] was inactive. The outcome in [9] is “inactive”; in [10], “inactive”; in [11], “inactive”; in experiment [12] it was “inactive”; in the experiment with CD40, CD40 (gene 958), “inactive”; in experiment [17] it was “inactive”. Moreover, the result in experiment [13], in experiment [14], in experiment [15] and in [18] was inactive. Besides, the concentration at half-maximal activity (AC50) (as a rule, the concentration at which the activity in the assay is half-maximal) was 12.6 µM (active) and 16 µM (active) in [2]; 26.9 µM (active) and 4.17 µM (active) in the experiment with CD40, CD40 (gene 958).

For the compound `Cc1ccc(O)cc1`, the result in experiment [1], in experiment [2], in experiment [3], in experiment [4], in experiment [5] and in [6] was inactive. Moreover, the outcome in experiment [7], in [8], in experiment [9], in experiment [10], in [11] and in [12] was inactive. In addition, the outcome is “inactive” with CD40, CD40 (gene 958); “inactive” in [13]; “inactive” in experiment [14]; “inactive” in experiment [15]; “inactive” in [16]. Further, the concentration at half-maximal activity (AC50) in experiment [18] was 4.37 µM (active).
